Changes are numbered by the printed parent chain; changes in the protein carry UniProt numbers. Whole data set: some 16,000 sequences, median “ka relative to ugcaugu” near 0.096, cut for the highest 2% near 0.35. The entries come from a sample that favours the highest values as a whole.

Sequences and labels used below:
T1: RBFOX1 RRM RbFoxmut (Fox-RRM*) (Homo sapiens, UniProt Q9NWB1 109-208, R118D;E147R;N151S;E152T)
T1 sequence: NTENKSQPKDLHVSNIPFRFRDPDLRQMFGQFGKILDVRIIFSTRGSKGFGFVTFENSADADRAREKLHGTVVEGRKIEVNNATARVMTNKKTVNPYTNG

B1: CGCGUAA (DNA:RNA)
RNA: GGGAGACCGGAAUUCAGAUUGUCCCGCGUAAUUAAAUCCCGUCGUAGCCACCA
DNA 1: CAATCTGAATTCCGGTCTCCC
DNA 2: TGGTGGCTACGACGGGATT
B2: AACGAAC (DNA:RNA)
RNA: B1 RNA with C25A, G26A, U29A, A31C
DNA 1: CAATCTGAATTCCGGTCTCCC
DNA 2: TGGTGGCTACGACGGGATT
B3: UAAUUGU (DNA:RNA)
RNA: B1 RNA with C25U, G26A, C27A, G28U, A30G, A31U
DNA 1: CAATCTGAATTCCGGTCTCCC
DNA 2: TGGTGGCTACGACGGGATT
B4: GGCUGUC (DNA:RNA)
RNA: B1 RNA with C25G, G28U, U29G, A30U, A31C
DNA 1: CAATCTGAATTCCGGTCTCCC
DNA 2: TGGTGGCTACGACGGGATT
B5: AUUCUUA (DNA:RNA)
RNA: B1 RNA with C25A, G26U, C27U, G28C, A30U
DNA 1: CAATCTGAATTCCGGTCTCCC
DNA 2: TGGTGGCTACGACGGGATT
B6: CCCUGCA (DNA:RNA)
RNA: B1 RNA with G26C, G28U, U29G, A30C
DNA 1: CAATCTGAATTCCGGTCTCCC
DNA 2: TGGTGGCTACGACGGGATT
B7: CUGCAUA (DNA:RNA)
RNA: B1 RNA with G26U, C27G, G28C, U29A, A30U
DNA 1: CAATCTGAATTCCGGTCTCCC
DNA 2: TGGTGGCTACGACGGGATT
B8: UGCAUUU (DNA:RNA)
RNA: B1 RNA with C25U, G28A, A30U, A31U
DNA 1: CAATCTGAATTCCGGTCTCCC
DNA 2: TGGTGGCTACGACGGGATT
B9: UGCCAUA (DNA:RNA)
RNA: B1 RNA with C25U, G28C, U29A, A30U
DNA 1: CAATCTGAATTCCGGTCTCCC
DNA 2: TGGTGGCTACGACGGGATT
B10: UGCAUAU (DNA:RNA)
RNA: B1 RNA with C25U, G28A, A31U
DNA 1: CAATCTGAATTCCGGTCTCCC
DNA 2: TGGTGGCTACGACGGGATT
B11: CUGCAUG (DNA:RNA)
RNA: B1 RNA with G26U, C27G, G28C, U29A, A30U, A31G
DNA 1: CAATCTGAATTCCGGTCTCCC
DNA 2: TGGTGGCTACGACGGGATT
B12: UGCCAUG (DNA:RNA)
RNA: B1 RNA with C25U, G28C, U29A, A30U, A31G
DNA 1: CAATCTGAATTCCGGTCTCCC
DNA 2: TGGTGGCTACGACGGGATT
B13: UGCCAUC (DNA:RNA)
RNA: B1 RNA with C25U, G28C, U29A, A30U, A31C
DNA 1: CAATCTGAATTCCGGTCTCCC
DNA 2: TGGTGGCTACGACGGGATT
B14: UGCAUGU (DNA:RNA)
RNA: B1 RNA with C25U, G28A, A30G, A31U
DNA 1: CAATCTGAATTCCGGTCTCCC
DNA 2: TGGTGGCTACGACGGGATT
B15: CGCGCUA (DNA:RNA)
RNA: B1 RNA with U29C, A30U
DNA 1: CAATCTGAATTCCGGTCTCCC
DNA 2: TGGTGGCTACGACGGGATT
B16: AUACCAG (DNA:RNA)
RNA: B1 RNA with C25A, G26U, C27A, G28C, U29C, A31G
DNA 1: CAATCTGAATTCCGGTCTCCC
DNA 2: TGGTGGCTACGACGGGATT
B17: CCAGGGG (DNA:RNA)
RNA: B1 RNA with G26C, C27A, U29G, A30G, A31G
DNA 1: CAATCTGAATTCCGGTCTCCC
DNA 2: TGGTGGCTACGACGGGATT
B18: CUUGUUU (DNA:RNA)
RNA: B1 RNA with G26U, C27U, A30U, A31U
DNA 1: CAATCTGAATTCCGGTCTCCC
DNA 2: TGGTGGCTACGACGGGATT
B19: AUGUAAA (DNA:RNA)
RNA: B1 RNA with C25A, G26U, C27G, G28U, U29A
DNA 1: CAATCTGAATTCCGGTCTCCC
DNA 2: TGGTGGCTACGACGGGATT
B20: AUGUAUC (DNA:RNA)
RNA: GGGAGACCGGAAUUCAGAUUGUCCAUGUAUCUUAAAUCCCGUCGUAGCCACCA
DNA 1: CAATCTGAATTCCGGTCTCCC
DNA 2: TGGTGGCTACGACGGGATT
B21: ACGUAUC (DNA:RNA)
RNA: B20 RNA with U26C
DNA 1: CAATCTGAATTCCGGTCTCCC
DNA 2: TGGTGGCTACGACGGGATT
B22: AUGUAUG (DNA:RNA)
RNA: B20 RNA with C31G
DNA 1: CAATCTGAATTCCGGTCTCCC
DNA 2: TGGTGGCTACGACGGGATT
B23: AUGUAGA (DNA:RNA)
RNA: B20 RNA with U30G, C31A
DNA 1: CAATCTGAATTCCGGTCTCCC
DNA 2: TGGTGGCTACGACGGGATT
B24: AUAUGUA (DNA:RNA)
RNA: B20 RNA with G27A, A29G, C31A
DNA 1: CAATCTGAATTCCGGTCTCCC
DNA 2: TGGTGGCTACGACGGGATT

This test deals with T1, RBFOX1 RRM RbFoxmut (Fox-RRM*). Kind of test: EMSA; HiTS-Eq, 1 nM pool, 10 min; buffer printed only for the single-RNA assays: 10 mM Tris pH 7.5, 150 mM NaCl, 3.4 mM EDTA, 0.001% NP-40, 30 C. As to conditions: tags: His6 N-terminal (pET28a); label: 5' 32P. In outline:
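Purified RbFox RRM, wild type or mutant, was incubated for 10 min in 50 µL with 1 nM of a 5′-radiolabelled RNA pool carrying 7 randomized nucleotides, whose flanks were annealed to DNA oligonucleotides, over a series of increasing protein concentrations. Unbound RNA was resolved on 8% native PAGE, cut out, reverse-transcribed, barcoded by PCR and sequenced on an Illumina HiSeq 2500. Relative association constants were derived from changes in read counts for each RNA species versus the control reaction and normalised to the cognate motif.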
Turning to B1, the binding signal is 0.114 KA relative to UGCAUGU.

With B2, the binding signal was 0.0568 KA relative to UGCAUGU.

B3: the binding signal was 0.0755 KA relative to UGCAUGU.

For the molecule B4, the binding signal was 0.211 KA relative to UGCAUGU.

On to B5, for which the binding signal was 0.13 KA relative to UGCAUGU.

With B6, the binding signal was 0.186 KA relative to UGCAUGU.

In the case of B7, the binding signal was 0.144 KA relative to UGCAUGU.

Consider B8, for which the binding signal was 0.137 KA relative to UGCAUGU.

Consider B9, for which the binding signal was 0.122 KA relative to UGCAUGU.

B10: the binding signal was 0.178 KA relative to UGCAUGU.

With B11, the binding signal is 1.34 KA relative to UGCAUGU.

Take B12: the binding signal is 0.509 KA relative to UGCAUGU.

Turning to B13, the binding signal was 0.208 KA relative to UGCAUGU.

In the case of B14, the binding signal is 1 KA relative to UGCAUGU.

For the molecule B15, the binding signal is 0.103 KA relative to UGCAUGU.

B16: the binding signal was 0.122 KA relative to UGCAUGU.

On to B17, for which the binding signal is 0.0555 KA relative to UGCAUGU.

Take B18: the binding signal was 0.0932 KA relative to UGCAUGU.

B19: the binding signal is 0.169 KA relative to UGCAUGU.

Turning to B20, the binding signal is 0.407 KA relative to UGCAUGU.

For B21, the binding signal was 0.185 KA relative to UGCAUGU.

Consider B22, for which the binding signal is 1.19 KA relative to UGCAUGU.

Regarding B23, the binding signal was 0.152 KA relative to UGCAUGU.

Regarding B24, the binding signal was 0.261 KA relative to UGCAUGU.

The values are drawn from paper PMC9911399, “Two distinct binding modes provide the RNA-binding protein RbFox with extraordinary sequence specificity”.
